Assay results reported in the supplement of paper PMC10849652.
About 8,800 targets were measured; listed, in parts, are those with a hit and a random draw of the rest. About 0.5% of all pairs of compound and target were hits.

How the values were obtained:
Test in all cases: log2 fold change, soluble protein after heating vs DMSO (PISA); higher = thermal stabilisation; K562 lysate, 10 uM; active = over 0.2 and 3.5 SD of the protein, either way, in both replicates (recomputed)
erlotinib = compound: C#Cc1cccc(Nc2ncnc3cc(OCCOC)c(OCCOC)cc23)c1 [erlotinib]
Outline: (§1)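 The values are log-two fold changes in thermal stability compared with solvent controls and come from duplicates. They were obtained by TMTpro 16plex LC-MS/MS, with channel sums equalised, on the supernatant after 21,000xg for 90 min. That supernatant came from crude K562 extract at 1 mg/mL protein treated with 10 μM compound for 30 min, heated for 3 min across 48°C-58°C, pooled and brought to 0.5% NP-40 at 4°C.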

[1] = compound: C/C(=N\NC(=O)C1=CC(=CC=C1)S(=O)(=O)N2CCOCC2)/C3=C(C=CC(=C3)Cl)O
Outline: as §1

[2] = compound: C1=CC(=CC=C1C2=NC3=C(N2)C=C(C=C3)C(=O)N)OC4=CC=C(C=C4)Cl
Outline: as §1

[3] = compound: C1=CC2=C(C=CC(=C2)/C=C\3/C(=O)NC(=NCC4=CC=CS4)S3)N=C1
Outline: as §1

[4] = compound: C1=CC2=NC=CN=C2C=C1/C=C/3\C(=O)NC(=O)S3
Outline: as §1

[5] = compound: C1=CC=C(C=C1)C2=NC(=C(N2)C3=CC=NC=C3)C4=CC(=C(C=C4)Cl)O
Outline: as §1

[6] = compound: C1=CC=C2C(=C1)C3=NNC4=CC=CC(=C43)C2=O
Outline: as §1

[7] = compound: C1CCN(C1)C(=O)NC2=CC=CC(=C2)NC3=NC=C(C(=N3)NCCC4=CN=CN4)Br
Outline: as §1

[8] = compound: C1CN(CCC1(CC2=CC=C(C=C2)Cl)N)C3=NC=NC4=C3C=CN4
Outline: as §1

IRAK-1-4 Inhibitor I = compound: C1COCCN1CCN2C3=CC=CC=C3N=C2NC(=O)C4=CC(=CC=C4)[N+](=O)[O-] [IRAK-1-4 Inhibitor I]
Outline: as §1

ibrutinib = compound: C=CC(=O)N1CCC[C@@H](n2nc(-c3ccc(Oc4ccccc4)cc3)c3c(N)ncnc32)C1 [ibrutinib]
Outline: as §1

[9] = compound: CC(=O)c1cnc2ccc(-c3cc(Cl)c(O)c(Cl)c3)nc2c1N[C@H]1CC[C@H](CN(C)C)CC1
Outline: as §1

ralimetinib = compound: CC(C)(C)Cn1c(N)nc2ccc(-c3[nH]c(C(C)(C)C)nc3-c3ccc(F)cc3)nc21 [ralimetinib]
Outline: as §1

[10] = compound: CC(C)(O)CC(=O)NCCn1ccc2ncnc(Nc3ccc(Oc4cccc(C(F)(F)F)c4)c(Cl)c3)c21
Outline: as §1

[11] = compound: CC(C)C1=C2N=C(C=C(N2N=C1)NCC3=CC=CC=C3)NCCCCCCN
Outline: as §1

[12] = compound: CC1=C(C(CC(=O)N1)C2=CC=C(C=C2)C(F)(F)F)C(=O)NC3=C(C=C4C(=C3)C=NN4)F
Outline: as §1

[13] = compound: CC1=C(C2=C(C=C1)C(=O)C3=CC=CC=C3N2CCCN)C
Outline: as §1

[14] = compound: CC1=C(C=C(C=C1)NC(=O)C2=CC(=CC=C2)C(C)(C)C#N)NC3=CC4=C(C=C3)N=CN(C4=O)C
Outline: as §1

[15] = compound: CC1=C(C=C(C=C1)NC(=O)C2=CC(=CC=C2)N(C)C)NC(=O)C3=CC=C(C=C3)O
Outline: as §1

[16] = compound: CC1=CC=C(C=C1)SC2=C3C=C(SC3=CN=C2)C(=O)N
Outline: as §1

Measured: log2 fold change

RPS6KA1 (UniProt Q15418)
active: [6] 0.509 | [9] 0.555
inactive: erlotinib 0.001 | [1] -0.064 | [2] 0.006 | [3] -0.029 | [4] 0.04 | [5] 0.13 | [7] -0.009 | [8] 0.06 | IRAK-1-4 Inhibitor I -0.036 | ibrutinib 0.047 | ralimetinib 0.32 | [10] -0.077 | [11] -0.011 | [12] -0.032 | [13] -0.035 | [14] -0.043 | [15] -0.052 | [16] -0.023

RAB27A (UniProt P51159)
inactive: erlotinib -0.045 | [1] 0.023 | [2] -0.014 | [3] 0.009 | [4] -0.009 | [5] -0.003 | [6] -0.025 | [7] -0.031 | [8] -0.015 | IRAK-1-4 Inhibitor I -0.049 | ibrutinib -0.011 | [9] -0.035 | ralimetinib 0.074 | [10] 0.033 | [11] -0.054 | [12] -0.044 | [13] 0.047 | [14] -0.057 | [15] 0.006 | [16] -0.026

RAPGEF2, A0A2R8YGD3
inactive: erlotinib -0.009 | [1] 0.16 | [2] 0.038 | [3] 0.042 | [4] -0.083 | [5] -0.047 | [6] 0.053 | [7] 0.007 | [8] -0.085 | IRAK-1-4 Inhibitor I 0.007 | ibrutinib -0.059 | [9] 0.007 | ralimetinib 0.008 | [10] -0.037 | [11] 0.008 | [12] 0.054 | [13] -0.07 | [14] 0.025 | [15] -0.025 | [16] 0.023

RNF40 (UniProt O75150)
inactive: erlotinib -0.008 | [1] -0.01 | [2] 0.007 | [3] -0.039 | [4] -0.016 | [5] 0.003 | [6] -0.04 | [7] 0.011 | [8] 0.024 | IRAK-1-4 Inhibitor I -0.008 | ibrutinib 0.048 | [9] -0.014 | ralimetinib 0.033 | [10] -0.015 | [11] -0.023 | [12] 0.007 | [13] -0.01 | [14] -0.001 | [15] -0.006 | [16] 0.004

RBM4 (UniProt Q9BWF3)
UniProt Q9BWF3, sequence (Q9BWF3 whole entry, looked up): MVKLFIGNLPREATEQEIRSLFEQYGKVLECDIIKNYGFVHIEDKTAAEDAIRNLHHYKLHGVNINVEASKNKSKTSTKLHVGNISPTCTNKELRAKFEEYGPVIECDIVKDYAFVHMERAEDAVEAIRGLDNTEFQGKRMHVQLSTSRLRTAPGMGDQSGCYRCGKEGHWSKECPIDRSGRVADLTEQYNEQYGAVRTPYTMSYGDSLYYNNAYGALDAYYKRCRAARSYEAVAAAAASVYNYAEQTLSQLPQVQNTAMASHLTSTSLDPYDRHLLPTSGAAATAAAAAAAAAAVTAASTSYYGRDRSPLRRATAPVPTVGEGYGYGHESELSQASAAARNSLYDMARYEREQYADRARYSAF
inactive: erlotinib -0.031 | [1] 0.059 | [2] -0.008 | [3] 0.009 | [4] 0.008 | [5] -0.065 | [6] -0.008 | [7] 0.001 | [8] 0 | IRAK-1-4 Inhibitor I -0.003 | ibrutinib 0.006 | [9] 0.021 | ralimetinib 0.008 | [10] -0.014 | [11] 0.023 | [12] 0.028 | [13] 0.005 | [14] -0.154 | [15] 0.025 | [16] -0.004

RAB6D (UniProt Q53S08)
inactive: erlotinib 0.027 | [1] -0.071 | [2] 0.054 | [3] -0.025 | [4] -0.048 | [5] -0.019 | [6] 0.044 | [7] -0.038 | [8] 0.157 | IRAK-1-4 Inhibitor I 0.003 | ibrutinib 0 | [9] 0.013 | ralimetinib -0.011 | [10] -0.087 | [11] 0.014 | [12] -0.113 | [13] -0.057 | [14] 0.009 | [15] 0.009 | [16] -0.026

RNF113A (UniProt O15541)
inactive: erlotinib -0.039 | [1] -0.039 | [2] 0.036 | [3] 0.027 | [4] -0.008 | [5] -0.01 | [6] -0.02 | [7] -0.005 | [8] 0.01 | IRAK-1-4 Inhibitor I 0.02 | ibrutinib 0.009 | [9] -0.003 | ralimetinib 0.005 | [10] -0.049 | [11] 0.111 | [12] 0.015 | [13] -0.038 | [14] 0.024 | [15] 0.017 | [16] -0.03

RFC2 (UniProt P35250)
inactive: erlotinib -0.004 | [1] 0.017 | [2] -0.059 | [3] -0.017 | [4] 0.018 | [5] 0.004 | [6] -0.013 | [7] -0.011 | [8] -0.031 | IRAK-1-4 Inhibitor I -0.013 | ibrutinib 0.009 | [9] 0.018 | ralimetinib 0.036 | [10] 0.044 | [11] -0.002 | [12] -0.001 | [13] 0.011 | [14] 0.008 | [15] 0.048 | [16] -0.001

RFC4 (UniProt P35249)
inactive: erlotinib 0.006 | [1] 0.027 | [2] -0.033 | [3] -0.027 | [4] 0.018 | [5] 0.007 | [6] -0.056 | [7] -0.022 | [8] -0.012 | IRAK-1-4 Inhibitor I -0.018 | ibrutinib -0.01 | [9] -0.008 | ralimetinib -0.01 | [10] -0.015 | [11] 0.032 | [12] 0 | [13] 0.026 | [14] -0.001 | [15] 0.002 | [16] 0.019

RAI14 isoform 2 (UniProt Q9P0K7)
inactive: erlotinib 0.015 | [1] 0.006 | [2] -0.007 | [3] 0.004 | [4] 0.001 | [5] 0.021 | [6] 0.02 | [7] 0 | [8] -0.018 | IRAK-1-4 Inhibitor I -0.028 | ibrutinib -0.019 | [9] -0.007 | ralimetinib -0.011 | [10] -0.01 | [11] -0.004 | [12] 0.017 | [13] -0.024 | [14] 0.01 | [15] 0.024 | [16] 0.001

SEC62 (UniProt Q99442)
inactive: erlotinib -0.046 | [1] -0.008 | [2] 0.018 | [3] 0.046 | [4] -0.021 | [5] 0.036 | [6] -0.022 | [7] -0.017 | [8] -0.009 | IRAK-1-4 Inhibitor I 0.042 | ibrutinib 0.002 | [9] -0.027 | ralimetinib -0.032 | [10] -0.058 | [11] 0.02 | [12] 0.013 | [13] -0.006 | [14] 0.022 | [15] 0.002 | [16] -0.015

SDHC (UniProt Q99643)
inactive: erlotinib 0.013 | [1] 0.002 | [2] 0.001 | [3] 0 | [4] -0.048 | [5] -0.01 | [6] 0.02 | [7] -0.02 | [8] -0.067 | IRAK-1-4 Inhibitor I 0.032 | ibrutinib 0.033 | [9] -0.012 | ralimetinib 0.064 | [10] -0.035 | [11] -0.05 | [12] -0.015 | [13] -0.013 | [14] -0.026 | [15] 0.023 | [16] 0.044

RELN (UniProt P78509)
UniProt P78509, sequence (P78509 whole entry, looked up): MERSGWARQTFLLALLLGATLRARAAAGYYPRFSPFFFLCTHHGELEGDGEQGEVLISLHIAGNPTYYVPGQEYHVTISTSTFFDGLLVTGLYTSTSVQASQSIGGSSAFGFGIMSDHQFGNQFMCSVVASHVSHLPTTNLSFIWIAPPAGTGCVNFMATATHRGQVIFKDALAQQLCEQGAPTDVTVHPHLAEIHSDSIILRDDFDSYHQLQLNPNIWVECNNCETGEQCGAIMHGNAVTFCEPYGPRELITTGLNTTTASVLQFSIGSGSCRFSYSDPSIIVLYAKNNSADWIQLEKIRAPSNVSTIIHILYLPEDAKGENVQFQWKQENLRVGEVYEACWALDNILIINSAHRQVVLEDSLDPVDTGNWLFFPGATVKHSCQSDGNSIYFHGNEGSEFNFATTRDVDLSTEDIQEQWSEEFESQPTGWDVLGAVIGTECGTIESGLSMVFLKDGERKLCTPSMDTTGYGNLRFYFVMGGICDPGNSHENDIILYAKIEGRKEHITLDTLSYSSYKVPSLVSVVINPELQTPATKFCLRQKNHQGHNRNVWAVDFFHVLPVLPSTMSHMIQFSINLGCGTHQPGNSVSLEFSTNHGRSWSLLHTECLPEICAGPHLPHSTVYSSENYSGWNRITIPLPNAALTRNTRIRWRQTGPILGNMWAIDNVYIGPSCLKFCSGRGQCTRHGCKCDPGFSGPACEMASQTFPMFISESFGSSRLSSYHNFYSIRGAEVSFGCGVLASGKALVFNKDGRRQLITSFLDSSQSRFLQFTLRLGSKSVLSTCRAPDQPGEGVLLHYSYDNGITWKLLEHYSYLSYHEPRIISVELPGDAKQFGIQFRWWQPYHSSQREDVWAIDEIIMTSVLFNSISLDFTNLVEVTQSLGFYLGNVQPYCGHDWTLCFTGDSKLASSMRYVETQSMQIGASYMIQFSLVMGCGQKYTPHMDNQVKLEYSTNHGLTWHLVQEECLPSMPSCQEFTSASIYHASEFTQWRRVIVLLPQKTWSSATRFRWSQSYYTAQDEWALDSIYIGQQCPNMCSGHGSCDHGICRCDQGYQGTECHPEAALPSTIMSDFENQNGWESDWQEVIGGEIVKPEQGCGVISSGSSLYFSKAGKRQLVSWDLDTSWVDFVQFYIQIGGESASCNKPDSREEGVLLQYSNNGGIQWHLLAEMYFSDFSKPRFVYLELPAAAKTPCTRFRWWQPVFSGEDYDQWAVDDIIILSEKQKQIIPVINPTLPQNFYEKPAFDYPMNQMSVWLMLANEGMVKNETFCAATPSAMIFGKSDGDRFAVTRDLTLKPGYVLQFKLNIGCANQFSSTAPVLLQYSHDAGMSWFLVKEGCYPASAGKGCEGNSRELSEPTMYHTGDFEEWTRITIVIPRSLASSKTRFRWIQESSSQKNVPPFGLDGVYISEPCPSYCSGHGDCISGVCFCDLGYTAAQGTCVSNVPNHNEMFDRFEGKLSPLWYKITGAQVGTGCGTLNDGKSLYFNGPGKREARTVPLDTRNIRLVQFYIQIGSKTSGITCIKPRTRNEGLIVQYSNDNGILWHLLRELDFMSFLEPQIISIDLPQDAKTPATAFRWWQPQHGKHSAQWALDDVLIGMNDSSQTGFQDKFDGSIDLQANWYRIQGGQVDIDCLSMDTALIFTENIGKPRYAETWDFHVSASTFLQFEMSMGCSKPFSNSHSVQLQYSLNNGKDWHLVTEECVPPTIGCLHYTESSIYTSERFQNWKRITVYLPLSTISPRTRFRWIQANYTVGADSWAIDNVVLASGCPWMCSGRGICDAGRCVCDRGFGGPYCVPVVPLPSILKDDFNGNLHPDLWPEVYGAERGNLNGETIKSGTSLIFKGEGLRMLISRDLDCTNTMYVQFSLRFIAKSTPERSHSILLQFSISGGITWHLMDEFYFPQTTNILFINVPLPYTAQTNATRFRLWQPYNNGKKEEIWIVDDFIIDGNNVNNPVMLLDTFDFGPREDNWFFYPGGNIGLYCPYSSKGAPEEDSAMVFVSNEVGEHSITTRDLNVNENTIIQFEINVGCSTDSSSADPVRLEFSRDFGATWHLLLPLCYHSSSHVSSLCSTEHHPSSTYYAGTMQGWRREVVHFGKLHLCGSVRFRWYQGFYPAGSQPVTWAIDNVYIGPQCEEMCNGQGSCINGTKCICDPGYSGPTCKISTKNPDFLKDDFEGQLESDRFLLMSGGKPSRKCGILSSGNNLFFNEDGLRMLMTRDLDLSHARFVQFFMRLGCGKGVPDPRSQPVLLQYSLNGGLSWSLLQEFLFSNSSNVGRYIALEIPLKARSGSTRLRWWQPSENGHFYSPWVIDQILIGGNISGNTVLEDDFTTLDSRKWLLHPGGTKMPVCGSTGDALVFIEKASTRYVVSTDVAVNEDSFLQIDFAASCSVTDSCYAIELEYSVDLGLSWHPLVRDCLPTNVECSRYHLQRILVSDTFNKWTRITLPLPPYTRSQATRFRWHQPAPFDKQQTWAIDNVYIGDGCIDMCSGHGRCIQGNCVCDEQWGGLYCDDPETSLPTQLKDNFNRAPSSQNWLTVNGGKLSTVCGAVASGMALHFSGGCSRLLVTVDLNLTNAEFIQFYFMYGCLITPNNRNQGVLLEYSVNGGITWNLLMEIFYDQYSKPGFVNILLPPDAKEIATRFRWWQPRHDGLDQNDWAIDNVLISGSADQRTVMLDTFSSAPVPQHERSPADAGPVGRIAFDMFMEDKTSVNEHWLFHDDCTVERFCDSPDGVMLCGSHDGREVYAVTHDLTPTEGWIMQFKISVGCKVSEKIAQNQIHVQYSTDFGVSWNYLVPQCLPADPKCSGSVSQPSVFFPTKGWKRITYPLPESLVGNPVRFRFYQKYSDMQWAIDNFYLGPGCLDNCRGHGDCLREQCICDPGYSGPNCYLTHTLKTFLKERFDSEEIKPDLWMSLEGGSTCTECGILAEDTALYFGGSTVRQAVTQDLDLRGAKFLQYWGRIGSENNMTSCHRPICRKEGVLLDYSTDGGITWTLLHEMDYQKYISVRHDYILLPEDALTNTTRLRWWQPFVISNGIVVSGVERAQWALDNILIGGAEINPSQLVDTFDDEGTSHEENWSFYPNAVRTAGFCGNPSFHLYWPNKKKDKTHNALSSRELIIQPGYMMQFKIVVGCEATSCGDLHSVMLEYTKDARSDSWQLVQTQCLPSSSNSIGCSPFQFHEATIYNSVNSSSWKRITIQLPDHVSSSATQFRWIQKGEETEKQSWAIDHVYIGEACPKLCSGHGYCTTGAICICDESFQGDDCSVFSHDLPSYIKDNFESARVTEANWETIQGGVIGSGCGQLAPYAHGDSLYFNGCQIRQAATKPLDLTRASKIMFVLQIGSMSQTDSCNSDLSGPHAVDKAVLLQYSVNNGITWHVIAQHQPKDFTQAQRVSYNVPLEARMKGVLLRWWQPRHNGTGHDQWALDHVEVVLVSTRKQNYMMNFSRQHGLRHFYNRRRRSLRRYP
active: [9] -0.237
inactive: erlotinib 0.012 | [1] 0.004 | [2] 0.014 | [3] 0.025 | [4] 0.001 | [5] 0.033 | [6] -0.015 | [7] 0.042 | [8] 0.058 | IRAK-1-4 Inhibitor I 0.002 | ibrutinib 0.011 | ralimetinib 0.011 | [10] -0.038 | [11] -0.039 | [12] -0.01 | [13] 0 | [14] -0.002 | [15] 0.041 | [16] 0.09

SDHA (UniProt P31040)
inactive: erlotinib 0.001 | [1] 0.034 | [2] 0.109 | [3] -0.006 | [4] 0.005 | [5] -0.005 | [6] 0.025 | [7] -0.009 | [8] 0.004 | IRAK-1-4 Inhibitor I 0.011 | ibrutinib -0.015 | [9] 0 | ralimetinib 0.043 | [10] 0.049 | [11] -0.01 | [12] 0.004 | [13] 0.008 | [14] 0.014 | [15] -0.015 | [16] 0.002

SCAF1 (UniProt Q9H7N4)
UniProt Q9H7N4, sequence (Q9H7N4 whole entry, looked up): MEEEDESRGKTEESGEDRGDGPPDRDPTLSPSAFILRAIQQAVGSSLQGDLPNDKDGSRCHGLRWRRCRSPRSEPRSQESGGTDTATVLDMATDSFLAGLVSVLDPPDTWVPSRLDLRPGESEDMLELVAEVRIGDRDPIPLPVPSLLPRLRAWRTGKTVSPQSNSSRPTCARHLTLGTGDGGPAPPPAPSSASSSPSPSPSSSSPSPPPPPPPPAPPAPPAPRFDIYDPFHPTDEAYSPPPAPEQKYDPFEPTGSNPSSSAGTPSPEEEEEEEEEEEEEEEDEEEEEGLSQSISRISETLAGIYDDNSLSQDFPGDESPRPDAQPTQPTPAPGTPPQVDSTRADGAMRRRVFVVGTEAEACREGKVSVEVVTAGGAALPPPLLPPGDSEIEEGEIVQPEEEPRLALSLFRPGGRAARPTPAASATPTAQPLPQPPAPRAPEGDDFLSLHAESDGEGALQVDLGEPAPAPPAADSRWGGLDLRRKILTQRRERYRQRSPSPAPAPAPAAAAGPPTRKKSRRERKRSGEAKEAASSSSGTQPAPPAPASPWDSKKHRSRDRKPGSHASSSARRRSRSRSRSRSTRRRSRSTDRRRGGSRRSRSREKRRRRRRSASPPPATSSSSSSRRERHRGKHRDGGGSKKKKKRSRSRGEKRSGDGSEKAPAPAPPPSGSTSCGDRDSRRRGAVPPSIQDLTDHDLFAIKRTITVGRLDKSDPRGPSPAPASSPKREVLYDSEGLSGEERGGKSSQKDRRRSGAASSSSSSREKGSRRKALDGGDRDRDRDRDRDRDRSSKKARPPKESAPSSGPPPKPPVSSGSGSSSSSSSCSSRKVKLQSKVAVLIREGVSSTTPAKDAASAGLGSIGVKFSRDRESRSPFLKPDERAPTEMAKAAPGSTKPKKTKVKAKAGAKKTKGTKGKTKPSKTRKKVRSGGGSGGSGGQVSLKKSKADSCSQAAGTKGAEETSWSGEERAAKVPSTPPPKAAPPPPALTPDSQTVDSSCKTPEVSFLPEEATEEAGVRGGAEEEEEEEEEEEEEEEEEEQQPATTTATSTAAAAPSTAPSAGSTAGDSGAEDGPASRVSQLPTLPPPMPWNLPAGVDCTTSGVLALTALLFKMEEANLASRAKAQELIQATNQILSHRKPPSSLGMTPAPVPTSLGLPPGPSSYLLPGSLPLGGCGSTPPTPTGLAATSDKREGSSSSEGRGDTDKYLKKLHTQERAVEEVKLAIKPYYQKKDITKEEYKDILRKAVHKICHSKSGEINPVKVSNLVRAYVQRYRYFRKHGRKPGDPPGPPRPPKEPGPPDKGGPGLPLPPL
inactive: erlotinib 0.016 | [1] 0.113 | [2] 0.066 | [3] 0.218 | [4] 0.025 | [5] -0.022 | [6] 0.033 | [7] 0.047 | [8] 0.041 | IRAK-1-4 Inhibitor I 0.081 | ibrutinib 0.219 | [9] -0.054 | ralimetinib -0.025 | [10] 0.171 | [11] 0.042 | [12] 0.065 | [13] -0.06 | [14] 0.056 | [15] 0.056 | [16] 0.002
